Screening data deposited in PubChem by Zoeller Lab, School of Medicine, Boston University.
PL biosyn Enam: phospholipid synthesis inhibitors, CHO cells, primary screen, ZR-82 cells, Enamine library, screen 3; calls only at 10 µM; AID 1347385, 2020; ZR-82 CHO cells, pyrene fatty acid UV survival, CellTiter Blue; peroxisome-deficient CHO-K1 mutant line; plus DGAT-1, DGAT-2 and ACAT inhibitors; 20,000 compounds, 0.4% hits;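 active means cell survival signal 2 SD away from solvent-only control wells, confirmed on one or two retests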;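 further: 3 h compound exposure then viability read about one day after UV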
* marks the source's active call; other numbers are inactive results; i = inactive; + = active, no number. The entries come from a sample that favours hits as a whole.

SMILES | PL biosyn Enam
S=C(NNc1ccnc2cc(Cl)ccc12)Nc1ccc(Cl)cc1 | i
Cc1ccc(C(=NS(=O)(=O)c2ccc(C)cc2)NS(=O)(=O)c2ccc(C)cc2)cc1 | i
COC(=O)c1nc(S(C)(=O)=O)ncc1Cl | i
O=C1CCC(C(=O)NNc2c(F)c(F)cc(F)c2F)=NN1 | i
CC(C)CSc1nc(N)c2ccsc2n1 | i
c1ccc(-c2csc3ncn4c(-c5ccccc5)nnc4c23)cc1 | i
Cc1nc(SCc2c(C)noc2C)c2c3c(sc2n1)CCC3 | i
CN1/C(=C\C=Nc2ccccc2N)C(C)(C)c2ccccc21 | +
O=[N+]([O-])c1ccc(N=Nc2c(O)[nH]c3ccc(Br)cc23)cc1 | +
O=C1NC2(Oc3ccccc3C3CC(c4ccccc4)=NN32)/C(=C/c2cccc(OCc3ccccc3)c2)S1 (stereo not drawn) | +
CS(=O)(=O)Nc1cc(S(=O)(=O)Nc2ccc(Cl)cc2)ccc1O | i
CCC1(C)Oc2ccccc2C2CC(c3ccccc3)=NN21 (stereo not drawn) | i
O=c1c2cc([N+](=O)[O-])ccc2oc2ccc([N+](=O)[O-])cc12 | i
c1ccc(C2=NN3C(C2)c2ccccc2OC32CCCCC2)cc1 (stereo not drawn) | i
CCOC(=O)/C=C1\SCC(=O)N1CC(=O)O | i
O=C(O)Cc1nn[nH]n1 | i
CCOC(=O)c1c(NC(=O)COC(=O)C(CC(C)C)NC(N)=O)sc(C)c1CC (stereo not drawn) | i
CN(C)c1ccc(N=Nc2ccccc2Br)cc1 | +
CN=c1scc(-c2ccccc2F)n1/N=C/c1ccccc1 | i
O=S(=O)(N/N=C/c1ccncc1)c1ccc(Br)cc1 | i
CN(C)c1ccc(N=Cc2sc3ccccc3c2Cl)cc1 | i
CN(C)c1ccc(N=Nc2ccc(S(=O)(=O)O)cc2)cc1 | i
CC1CCCCC12NC(=O)N(CC(=O)OCC(=O)C(C)(C)C)C2=O (stereo not drawn) | i
C=CCn1c(SCC(=O)c2cc(C)n(C3CC3)c2C)nnc1-c1ccoc1C | i
CN=c1scc(-c2ccc(Br)cc2)n1/N=C/c1ccc(Cl)cc1 | i
SMILES | PL biosyn Enam
NC(=O)NCC(F)(F)F | i
O=[N+]([O-])c1ccccc1/C=C/C=N/n1cc(-c2ccccc2)[nH]c1=S | i
Cc1nc(SCC(=O)Nc2cncs2)c2c(C)c(C)sc2n1 | i
Cc1nn(-c2ccccc2)c(N)c1N=Nc1ccc([N+](=O)[O-])c(C(F)(F)F)c1 | +
CC(C)(C)c1cc(C=Nc2cc(C(C)(C)C)cc(C(C)(C)C)c2O)c(O)c(C(C)(C)C)c1 | i
Nc1cc(=O)[nH]c(SCCOc2c(Cl)cccc2Cl)n1 | i
COCCNC(=S)N/N=C/c1cccs1 | i
CC1CCCC/C1=N\NC(=S)NC1CCCCC1 (stereo not drawn) | i
Cc1nn(Cc2cc(=O)n3cc(Br)ccc3n2)c(C)c1[N+](=O)[O-] | i
CN(C)c1ccc(N=Nc2ccc([N+](=O)[O-])cc2C(F)(F)F)cc1 | +
CCNC(=O)NC(=O)C(C)Sc1nc(C)nc2sc(C)c(C)c12 (stereo not drawn) | i
C/C(=N\NS(=O)(=O)c1ccc(C)cc1)c1ccc2c(c1)OCCO2 | i
CN1/C(=C\C=Nc2ccccc2I)C(C)(C)c2ccccc21 | i
O=C(O)Cn1nnn(-c2cccs2)c1=O | i
CC1c2cccn2CCN1S(=O)(=O)c1ccc(Cl)cc1 (stereo not drawn) | i
O=P1(NC2CCCCC2)C=C(c2ccccc2)SC(c2ccccc2)=C1 | i
CCN(CC)P(/C=C1/N(C)c2ccccc2C1(C)C)(=Nc1ccc(C)cc1C)c1ccccc1 (stereo not drawn) | +
CN1/C(=C2\C=NN(c3ccccc3)P2(=O)Nc2ccc([N+](=O)[O-])cc2)C(C)(C)c2ccccc21 (stereo not drawn) | +
